# Screen size: about 310,000 compounds; about 14,000 (4.5%) showed an effect of 50% or more. Effects have a minus sign here. The sample as a whole holds a higher share of strong results than the screen did.
# Molecular target: human ether-à-go-go-related gene (hERG) potassium channel (human, UniProt Q12809)
# Assay: primary screen, population patch clamp on CHO cells stably expressing hERG; higher = less effect of the substance
# 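Further: peak tail current of the secondary pulse compared with the same well before compound.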
# Sequence of human ether-à-go-go-related gene (hERG) potassium channel (Q12809 whole entry, looked up): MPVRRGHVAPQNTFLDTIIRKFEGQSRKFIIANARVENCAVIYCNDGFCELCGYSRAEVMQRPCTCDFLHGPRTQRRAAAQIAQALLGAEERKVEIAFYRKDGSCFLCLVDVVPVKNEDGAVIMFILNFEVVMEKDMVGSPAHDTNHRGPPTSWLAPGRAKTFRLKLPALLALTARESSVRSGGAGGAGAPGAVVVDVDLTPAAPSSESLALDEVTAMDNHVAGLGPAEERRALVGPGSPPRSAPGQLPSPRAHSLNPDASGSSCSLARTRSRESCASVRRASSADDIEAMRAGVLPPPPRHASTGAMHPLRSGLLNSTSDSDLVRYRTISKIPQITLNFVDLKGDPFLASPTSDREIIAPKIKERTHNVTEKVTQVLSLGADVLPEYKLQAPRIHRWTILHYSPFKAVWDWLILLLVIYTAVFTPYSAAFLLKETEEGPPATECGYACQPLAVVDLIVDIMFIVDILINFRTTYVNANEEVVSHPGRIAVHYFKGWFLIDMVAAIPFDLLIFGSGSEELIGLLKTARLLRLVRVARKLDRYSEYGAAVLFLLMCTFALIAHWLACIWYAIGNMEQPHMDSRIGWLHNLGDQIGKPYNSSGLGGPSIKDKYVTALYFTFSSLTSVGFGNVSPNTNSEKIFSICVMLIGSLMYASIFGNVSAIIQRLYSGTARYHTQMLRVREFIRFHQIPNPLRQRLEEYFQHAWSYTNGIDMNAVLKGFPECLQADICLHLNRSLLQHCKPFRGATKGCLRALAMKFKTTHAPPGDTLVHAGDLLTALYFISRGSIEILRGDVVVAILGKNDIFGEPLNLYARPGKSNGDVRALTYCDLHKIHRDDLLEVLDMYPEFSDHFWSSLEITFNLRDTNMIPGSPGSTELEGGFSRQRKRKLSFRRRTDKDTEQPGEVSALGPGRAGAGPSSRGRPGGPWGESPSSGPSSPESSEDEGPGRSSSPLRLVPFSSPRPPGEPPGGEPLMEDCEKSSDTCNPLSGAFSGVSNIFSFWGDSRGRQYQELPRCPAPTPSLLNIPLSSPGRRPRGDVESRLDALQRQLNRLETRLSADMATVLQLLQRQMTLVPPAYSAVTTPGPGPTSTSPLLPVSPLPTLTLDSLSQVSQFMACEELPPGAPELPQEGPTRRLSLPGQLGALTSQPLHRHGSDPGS
row,SMILES,"hERG current change (%, negative = inhibition) at 10uM"
1,COc1ccc(OC)c(CN2CCN(C(=O)c3ccc(NS(=O)(=O)c4cccc([N+](=O)[O-])c4)cc3)CC2)c1,-70.6%
2,Nc1ccc(C(=O)N/N=C2\CCCc3c2[nH]c2ccccc32)cc1,16.2%
3,Cc1ccc(SCc2ccc(C(=O)N3CCCC3)cc2)cc1,-30.1%
4,COCCN(C(=O)c1ccc(NC2CC2)c([N+](=O)[O-])c1)c1c(N)n(CC(C)C)c(=O)[nH]c1=O,-5.42%
5,CCn1c(CC(=O)Nc2ccccc2F)nnc1SCC(=O)Nc1nnc(C)s1,-22.2%
6,COc1cc(OC)cc(C(=O)NCCOc2ccccc2)c1,-17.6%
7,N#Cc1ccc(CN2CCN(C(=O)c3cc(Cl)c4c(c3)OCCO4)CC2)cc1,-67.7%
8,O=C(NC1CCN(Cc2ccccc2)CC1)C1CCN(S(=O)(=O)c2ccccc2)CC1,-28.8%
9,Cc1ccc(N2CC(C(=O)N3CCC4(CC3)CC(=O)c3ccccc3O4)CC2=O)cc1C (stereo not drawn),-71.3%
10,COc1ccc(S(=O)(=O)N(C)C)cc1NC(=O)COC(=O)c1nc2nccc(C)n2n1,9.68%
11,Cc1ccc(-c2noc(C3CCCCC3)n2)cc1,16.1%
12,CCOC(=O)c1ccc(NC(=O)NCc2ccccc2)cc1,-9.51%
13,COc1ccc(NC(=O)COC(=O)CC2CCCC2)cc1Cl,-1.21%
14,Cc1nn(C)c(C)c1C(C)NC(=O)c1ccc(OC2CCN(Cc3ccccn3)CC2)cc1 (stereo not drawn),18%
15,COc1ccc(OCC(=O)Nc2c(C(=O)N3CCC(N4CCCCC4)CC3)oc3ccccc23)cc1,-87.7%
16,O=C(COC(=O)c1cc(S(=O)(=O)N2CCOCC2)ccc1F)Nc1ccc(Cl)cn1,-37.4%
17,COc1nc(-c2ccccc2)ccc1-c1noc(-c2cccnc2)n1,5.15%
18,CC(=O)Nc1ccc(C(=O)OCC(=O)Nc2ccc([N+](=O)[O-])cc2C(F)(F)F)cc1,7.22%
19,COc1ccc(N)cc1NC(=O)CN1CCCC1,19.3%
20,COC(=O)C1=C(C)N=C2SC(C)C(=O)N2C1c1cccs1 (stereo not drawn),7.16%
21,CC(C)c1ccc(OCC(O)CNC(C)c2ccccc2)cc1.Cl (stereo not drawn),-65.3%

row,SMILES,"hERG current change (%, negative = inhibition) at 10uM"
1,COC(=O)C1=C(C(=O)OC)SC2(S1)C(C(=O)OC)=C(C(=O)OC)SC1=C2c2cc(C)ccc2NC1(C)C,14.3%
2,Cc1ccccc1OCCCC(=O)Nc1ccc2c(c1)OCO2,5.46%
3,CCOC(C(=O)OCC(O)CN(CC)CC)(c1ccccc1)c1ccccc1.Cl (stereo not drawn),-5.25%
4,Cc1cccc(C(=O)O/N=C2/CC3CCC2(C)C3(C)C)c1 (stereo not drawn),-11%
5,Cc1ccccc1OCC(=O)NCCc1nc2ccccc2[nH]1,-9.27%
6,COc1ccc(-c2nc(S(=O)(=O)c3ccc(C)cc3)c(N3CCCC3)o2)cc1,17.2%
7,O=C(NCCc1nc2ccccc2[nH]1)c1ccco1,2.94%
8,CC1CCC(C(=O)c2c(O)c3ccccc3oc2=O)CC1 (stereo not drawn),15.9%
9,COCc1ccc(CN2CCC(N3CCC(C(=O)N4CCCC4)CC3)CC2)o1,8.86%
10,COc1ccccc1N(C)S(=O)(=O)c1ccc(C(=O)Nc2ccncc2)cc1,-28.6%
11,Cc1cc(C(=O)NN=C2CCCCCCC2)c2ccccc2n1,5.42%
12,COC(=O)c1ccc(CN2CCC(CO)(Cc3ccccc3Cl)CC2)cc1,-64.8%
13,Cc1ccc(N(Cc2ccccc2)C(=O)c2cccc(S(=O)(=O)N3CCN(C)CC3)c2)cc1,-52.7%
14,CCCCCCCn1ccc(=N)cc1.I,-14.7%
15,O=C(Cn1ncc2c(=O)oc3ccccc3c21)N1CCN(c2ccccn2)CC1,-41%
16,O=C(Nc1ccc(CN2CCOCC2)cc1)c1cc(Cl)ccc1Cl,0.807%
17,O=C(O)C(=O)/C(=C\c1ccccc1)c1ccc2ccccc2n1,13.9%
18,O=C(Nc1nc2ccccc2[nH]1)c1ccc(OC(F)F)cc1,-11%
19,Cc1csc(NC(=O)CSc2nnc(CCNC(=O)c3cccs3)n2C)n1,8.1%
20,Cc1cc(C(=O)NNC(=O)CCCOc2ccccc2)c(C)o1,0.675%
21,COc1ccc(/C=N/Nc2nc3ccccc3[nH]2)cc1OC,-21.8%
